About 79,000 compounds went through this panel and 15% of them were active in at least one assay; those are over-represented in the sample as a whole. Rule as the data show it: active = growth inhibition above about 70%; inactive = the rest.
Key:
[1] = NCI Yeast Anticancer Drug Screen. Data for the rad50 strain (AID 155);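 also: 0% = growth of vehicle-only cultures of the same strain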; conditions: S. cerevisiae rad50 strain growth inhibition; at 50.0 µM; hits give high values
Procedure, shortened: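 Cells are treated with compound, grown, and their growth is then scored against vehicle-only cultures of the same repair-deficient yeast strain.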

[2] = NCI Yeast Anticancer Drug Screen. Data for the mec2-1 strain (AID 157); conditions: S. cerevisiae mec2-1 strain, at 50.0 µM, hits give high values
Procedure, shortened: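 Growth inhibition is read against vehicle-treated controls after compound exposure of the mec2-1 yeast strain, which is defective in DNA damage repair or cell cycle control.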

[3] = NCI Yeast Anticancer Drug Screen. Data for the sgs1 mgt1 strain (AID 161);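 also: 0% = growth of cultures given vehicle only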; conditions: S. cerevisiae sgs1 mgt1 strain, at 50.0 µM, hits give high values
Procedure, shortened: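 Percent growth inhibition was derived by comparing compound-exposed mutant yeast with vehicle-exposed cultures. The strain carries alterations in DNA damage repair.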

[4] = NCI Yeast Anticancer Drug Screen. Data for the cln2 rad14 strain (AID 165);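 also: 0% = growth equal to vehicle treated cultures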; conditions: S. cerevisiae cln2 rad14 strain, at 50.0 µM, hits give high values
Procedure, shortened: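 Growth inhibition, relative to vehicle-treated controls, is the read-out. The test organism is a yeast strain with defined genetic alterations, cln2 rad14.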

[5] = NCI Yeast Anticancer Drug Screen. Data for the bub3 strain (AID 167); conditions: S. cerevisiae bub3 mutant strain, at 50.0 µM, hits give high values
Procedure, shortened: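 Part of a panel of yeast mutants defective in DNA damage repair or cell cycle regulation. Each strain is grown with compound, and inhibition is calculated relative to solvent-treated cultures.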

[6] = NCI Yeast Anticancer Drug Screen. Data for the mlh1 rad18 strain (AID 175); conditions: S. cerevisiae mlh1 rad18 strain growth inhibition; at 50.0 µM; hits give high values
Procedure, shortened: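 Cells of a genetically altered yeast strain, deficient in DNA damage repair, were treated with compound. Their growth was then compared with that of vehicle-treated cultures to give inhibition.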

Measured: growth inhibition

O=C(O)C1OC1(c1ccccc1Cl)c1ccccc1Cl (configuration not stated)
inactive: [1] 7.3% | [2] -13.2% | [3] 7.8% | [4] 1.55% | [5] -3.3% | [6] 9.55%

N=c1nnc2ccc(Cl)cc2n1O
inactive: [1] 64.5% | [2] 4.7% | [3] 15.6% | [4] 9.65% | [5] -1.85% | [6] -5.25%

Brc1ccccc1/C=N\N=C\c1ccccc1Br
inactive: [1] 12.9% | [2] 2.5% | [3] 12.2% | [4] -5.25% | [5] -6.4% | [6] 5.35%

Cc1cc(S(=O)(=O)Cl)ccc1Cl
inactive: [1] 14.6% | [2] 1.3% | [3] -0.6% | [4] -29.2% | [5] 9.05% | [6] 7.6%

C=C(C)CC1CN2CCc3cc(OC)c(OC)cc3C2CC1=O (configuration not stated)
inactive: [1] 25.3% | [2] 6.85% | [3] 24.8% | [4] 18.8% | [5] 43.6% | [6] 26.6%

CCCC(=N)OCC
inactive: [1] -3.45% | [2] -27.4% | [3] -20.4% | [4] -0.45% | [5] 3.75% | [6] -5.05%

O=C=Nc1cccc([N+](=O)[O-])c1
inactive: [1] -0.65% | [2] -5.7% | [3] -0.75% | [4] -5.05% | [5] -27.9% | [6] -40.5%

OCC(O)COCCCCCCCCCCCCCC1C=CCC1 (configuration not stated)
inactive: [1] -35.8% | [2] -43.5% | [3] -35% | [4] -4.3% | [5] -23.5% | [6] -30.7%

CC(C)Nc1nc(N)nc(N)n1
inactive: [1] -11.1% | [2] -17.6% | [3] 2% | [4] -20.1% | [5] -17.6% | [6] -5.2%

O=C(COc1ccc(Cl)cc1C(=O)O)NCc1ccc([N+](=O)[O-])cc1
inactive: [1] -9.45% | [2] 8.1% | [3] 20.8% | [4] -10.9% | [5] -9.85% | [6] -24.6%

C=CCCC1(C)OC(C)C(C)O1 (configuration not stated)
inactive: [1] 8.75% | [2] 3.65% | [3] -0.95% | [4] -33% | [5] -5.85% | [6] -4.9%

COCC(=O)Nc1ccccc1
inactive: [1] -13.5% | [2] 6.05% | [3] 2.1% | [4] 1.55% | [5] 6.8% | [6] -6%

O=C1CCN(Cc2ccco2)C(=O)N1
inactive: [1] 1% | [2] -12.3% | [3] 10.9% | [4] -41% | [5] -5.7% | [6] 10.2%

CC(=O)OCC1OC(n2c(C)cc(C)c(C#N)c2=S)C(OC(C)=O)C(OC(C)=O)C1OC(C)=O (configuration not stated)
inactive: [1] 21.2% | [2] 16.6% | [3] -5.35% | [4] -14.9% | [5] -6.05% | [6] 32.4%

COC(OC)C1CC=CCCC1C(=O)O (configuration not stated)
inactive: [1] 17.1% | [2] 16.8% | [3] 11.7% | [4] -0.4% | [5] 14.2% | [6] -8.65%

O=C1C(=Cc2ccc([N+](=O)[O-])o2)C(=O)N(CCc2ccccc2)S(=O)(=O)N1CCc1ccccc1
inactive: [1] 38.9% | [2] -3.65% | [3] 10.8% | [4] -22.5% | [5] -6.6% | [6] 2.4%

CCCCCCCC/C=C\CCCCCCCC(=O)N(C)CC(=O)O
inactive: [1] 43.2% | [2] 38.2% | [3] 39.2% | [4] 21.1% | [5] 30.7% | [6] 29.1%

NC(=O)C(=O)c1ccccc1
inactive: [1] -6.65% | [2] -27.1% | [3] -2% | [4] -3% | [5] -19.6% | [6] -19.7%

CC(=O)C1=CCC2c3[nH]c4ccccc4c3CCN2C1 (configuration not stated)
inactive: [1] 17.6% | [2] 4.1% | [3] 20.3% | [4] 25.7% | [5] 1.5% | [6] 18.9%

CNC(=S)NC(=S)N(C)C
inactive: [1] -1.15% | [2] -29.9% | [3] 35.2% | [4] -25.8% | [5] -35.2% | [6] 35.9%

C=CCOC(=O)OCCOC(=O)OCC=C
inactive: [1] 6.4% | [2] -4.7% | [3] -2.05% | [4] -1.55% | [5] 24.1% | [6] -1.55%

COCC(C)(CO)CC(C)CO (configuration not stated)
inactive: [1] -13% | [2] -25.8% | [3] -0.15% | [4] -42% | [5] -7.1% | [6] -1.4%

CN1C=C([N+](=O)[O-])C(N2CCOCC2)C1N1CCOCC1 (configuration not stated)
inactive: [1] 3.1% | [2] 0.65% | [3] -3.5% | [4] 3.1% | [5] -26.6% | [6] 20.9%

CC1=CC(O)(Cc2ccccc2)CC(C)(C)C1 (configuration not stated)
inactive: [1] 2.1% | [2] -36.2% | [3] -17.9% | [4] -0.9% | [5] -27.9% | [6] -28.9%

O=C(O)c1ccc(B(O)O)cc1[N+](=O)[O-]
inactive: [1] 11.8% | [2] 4.75% | [3] 7.35% | [4] 8.7% | [5] 34.9% | [6] 5.15%

CCCCn1cnc2ccc3nc(-c4ccccc4)c(-c4ccccc4)nc3c2c1=O
inactive: [1] 43.8% | [2] -15.4% | [3] 9.3% | [4] 4.1% | [5] 1.5% | [6] 4.65%

CSc1nc(N)c(NS(=O)(=O)c2ccc(NC(C)=O)cc2)c(=O)[nH]1
inactive: [1] 5.85% | [2] 1.8% | [3] 9.05% | [4] -12.7% | [5] 2.45% | [6] 15.4%

CC(C)C(NCc1c(O)ccc2c(-c3ccccc3)cc(=O)oc12)C(=O)O (configuration not stated)
inactive: [1] -33.5% | [2] -21.6% | [3] -19% | [4] -12.2% | [5] -35.5% | [6] -10.2%

COC(=O)C(=[N+]=[N-])C(=O)c1cccc([N+](=O)[O-])c1
inactive: [1] 11.1% | [2] 15.5% | [3] 5.75% | [4] 17.2% | [5] 3.2% | [6] 12.2%

COc1ccc(CNc2cc(OC)c(OC)c(OC)c2)cc1
inactive: [1] -49.1% | [2] -36.7% | [3] -9.55% | [4] 9.25% | [5] -20.4% | [6] -33.1%

CC1(C)C(N2CCOCC2)CS1(=O)=O (configuration not stated)
inactive: [1] 1.75% | [2] -5.2% | [3] -1.5% | [4] -24.2% | [5] -15.7% | [6] 3.25%

CC(=O)O[C@H]1CC[C@]2(C)C3CC[C@]4(C)C([C@H](C)CCCC(C)C)CCC4[C@]3(/C=N/O)n3c(=O)n(-c4ccccc4)c(=O)n3[C@]2(/C=N\O)C1 (some centres not stated)
inactive: [1] 28% | [2] 35.2% | [3] 28.8% | [4] 9.7% | [5] 38.9% | [6] 45.4%

COc1ccc(-c2cc(-c3ccccc3)n(C3OCC(OC(C)=O)C(OC(C)=O)C3OC(C)=O)c(=S)c2C#N)cc1 (configuration not stated)
inactive: [1] 12.1% | [2] 18.9% | [3] -12.7% | [4] 4.55% | [5] -3.6% | [6] 32.4%

COC(=O)C1=NC(=S)N=C(C(=O)OC)C1(C)C(=O)c1ccccc1
inactive: [1] 4.3% | [2] -6.95% | [3] -12.4% | [4] 0.8% | [5] 3.75% | [6] 18.4%

CCCCOCC(=O)NC1CCCCC1
inactive: [1] 29.9% | [2] -30.4% | [3] -39.4% | [4] -10.2% | [5] -24.1% | [6] 33.6%

C(#CC[P+](c1ccccc1)(c1ccccc1)c1ccccc1)C[P+](c1ccccc1)(c1ccccc1)c1ccccc1
inactive: [1] -24.1% | [2] -16.4% | [3] 0.2% | [4] 3.55% | [5] -5.4% | [6] -10.4%

CCCCC/C(C)=C(\C#N)C(=O)OC
inactive: [1] -5.4% | [2] -29.1% | [3] -19.2% | [4] -15.3% | [5] -34% | [6] -27.4%

CCCc1cc(=O)oc2c(C=O)c(O)cc(O)c12
inactive: [1] 37.9% | [2] 24.7% | [3] 20.6% | [4] 9.6% | [5] 19.7% | [6] 46.5%

c1ccc(CC2(c3ccccc3)OCc3ccccc32)cc1 (configuration not stated)
inactive: [1] 6% | [2] 12.2% | [3] 17.6% | [4] 15.4% | [5] -2.2% | [6] 20.5%

C/C=C(/C)C(=O)O[C@@H]1c2c(C)coc2C(=O)[C@@]2(OC(C)=O)CCC[C@@](C)(O)[C@@]12C
inactive: [1] 26.8% | [2] 9.55% | [3] 24.3% | [4] 22.6% | [5] 39.4% | [6] 43.9%

O=C(CN1C(=O)c2ccccc2C1=O)NC(Cc1ccccc1)C(=O)O (configuration not stated)
inactive: [1] 7.85% | [2] -6.9% | [3] -16.9% | [4] -12.5% | [5] 10.1% | [6] -9.65%

COc1ccc2nc(NCN3C(=O)c4ccccc4C3=O)sc2c1
inactive: [1] 5.05% | [2] -4.05% | [3] -19.1% | [4] 26.9% | [5] 9.9% | [6] -5.5%

From PubChem BioAssay (NCI)
